Only some compounds are listed: those with a hit (about 21% of all), similar ones and a draw of the others.
Pf growth 48h – Primary qHTS for delayed death inhibitors of the malarial parasite plastid, 48 hour incubation; P. falciparum luciferase growth in erythrocytes, 48 h; Potency, µM (series often up to 28.7 µM), hits mostly inhibitors; 310,000 tested, 5.9% active; AID 504832, 2011
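Parasite viability was followed by luminescence of a genomically integrated firefly luciferase. Cultures held 0.1% parasitemia at 2% hematocrit (final), incubated under 5% CO2 at 37 C.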
Pf growth 96h – Primary qHTS for delayed death inhibitors of the malarial parasite plastid, 96 hour incubation; P. falciparum luciferase reporter growth, 96 h; 320,000 tested, 6.9% active; Potency, µM (doses to about 28.7 µM), hits mostly inhibitors
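Parasite growth measured via integrated firefly luciferase reporter in P. falciparum. Infected erythrocytes at 2% hematocrit, 0.05% parasitemia final were treated 96 hours at 37 C under 5% CO2, and luminescence was read.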
SARS PLP yeast – qHTS of Yeast-based Assay for SARS-CoV PLP; S. cerevisiae expressing SARS-CoV PLpro, growth rescue; Potency, µM (doses to about 32.9 µM), actives largely listed as activators; 330,000 tested, 0.19% active; calls by dose curve; further: nearly all actives have a fitted effect of over 55% in size
CHX counter – Cycloheximide Counterscreen for Small Molecule Inhibitors of Shiga Toxin | cell reporter, cycloheximide protein synthesis inhibition counterscreen | max response, % | 300,000 tested, 12% active | AID 2314, 2010; in the data active means max response mostly above about 13%, no sharp cut-off; inactive means mostly below about 14%; further: read at 38.3 µM for the half of the compounds with a filed dose
Shiga toxin inh – A qHTS for Small Molecule Inhibitors of Shiga Toxin | Vero cells, Shiga toxin protein synthesis inhibition reporter | inhibition, % at 38.7 µM | 290,000 tested, 9.2% active; in the data active means inhibition mostly above about 28%, no sharp cut-off; inactive means mostly below about 43%
NS1 inh – qHTS Assay for Inhibitors of Influenza NS1 Protein Function. Potency, µM (doses to about 46.1 µM). 270,000 tested, 0.4% active. AID 2326, 2010; calls by dose curve; further: actives are rising curves; nearly all actives have a fitted effect of over 50% in size
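Compounds were scored for reversing the slow growth caused by influenza A NS1 in S. cerevisiae, measured by optical density at 600 nm. Assay medium contained 2% galactose at pH 6.0; NS1-free yeast of the same strain were the positive control.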
Each line names hits and unclear results; the compound was inactive in the other large screens. Unless noted, the call rests on the fitted dose curve; in most records, active means well fitted inhibition curve with a large enough effect; inconclusive means small, poorly fitted or top-dose-only effect, or another doubt; inactive means no such curve, though single readings can be large or run the other way.

Cc1sc2ncnc(N3CCCC(C)C3)c2c1C (configuration not stated)	none (no result: NS1 inh)
Cc1ccccc1NC(=O)Cc1nc(COC(=O)CSc2ccccc2)cs1	SARS PLP yeast inconclusive
O=C(O)c1[nH]c2ccc(Cl)cc2c1CC(=O)N1CCN(c2ccccc2)CC1	NS1 inh inconclusive (no result: Pf growth 96h)
CN(Cc1ccccc1)C(=O)c1cccc(NC(=O)C2CCCN(C(=O)OC(C)(C)C)C2)c1 (configuration not stated)	none (no result: Pf growth 48h, Pf growth 96h, CHX counter, Shiga toxin inh, NS1 inh)
COc1ccc(C(=O)C2CCCN(C(=O)c3cc(C(C)C)no3)C2)cc1F (configuration not stated)	Pf growth 96h inconclusive
Cc1nc(SCc2cccc(Oc3ccccc3)c2)n[nH]1	Pf growth 96h inconclusive, CHX counter 46
COc1ccc(NC(=O)c2cc(-c3cccc(OC)c3)on2)cc1	none (no result: NS1 inh)
Cc1ccccc1-n1nc(C)c2cc(C(=O)N3CCN(S(=O)(=O)c4ccc(F)cc4)CC3)sc21	Pf growth 48h 4.65µM (no result: Pf growth 96h)
Cc1ccc(C)c(NC(=O)CN(C)C(=O)c2ccccc2OCc2ccccc2Cl)c1	Pf growth 96h inconclusive (no result: CHX counter, Shiga toxin inh, NS1 inh)
COC(=O)c1ccc(NC(=O)CSc2nc3cccnc3n2C)cc1	Pf growth 48h inconclusive
Cc1ccc(C(=O)N/C(=C\c2ccc(-c3ccc(Cl)cc3)o2)C(=O)NCCCN(C)C)cc1	Pf growth 48h 10µM, Pf growth 96h 9.3µM (no result: NS1 inh)
COc1ccc(/C(C)=N/N=C(\C)c2ccc(OC)cc2OC)c(OC)c1	none
O=S(=O)(Nc1cc(O)cc2cccnc12)c1ccc(Cl)s1	none (no result: Pf growth 48h, Pf growth 96h, SARS PLP yeast, NS1 inh)
CCOc1ccccc1Nc1ccnc2cc(Cl)ccc12	Pf growth 48h 2.6µM
COc1ccc(-c2nnc3sc(CCN4C(=O)c5ccccc5C4=O)nn23)cc1	Pf growth 48h 5.2µM, Pf growth 96h inconclusive
COc1cccc(NC(=O)CCC(=O)Nc2ccc3nc(N4CCOCC4)cc(C)c3c2)c1	CHX counter 37.0, Shiga toxin inh 81.4
CN(C)c1cccc(C(=O)OCC(=O)N(C)c2ccccc2)c1	none
C/C(=N\Nc1cc(N2CCOCC2)ncn1)c1ccccc1	Pf growth 96h inconclusive, CHX counter 28, Shiga toxin inh 30
CCc1cccc(CC)c1NC(=O)C1SC(=Nc2ccccc2C)C(c2nc3ccccc3s2)=C1N (configuration not stated)	Pf growth 96h 7.4µM (no result: Pf growth 48h)
Cc1noc(C)c1C(=O)N(CC(C)C)c1nc2ccccc2s1	Pf growth 96h inconclusive
COC(=O)[C@]1(CC(C)C)N[C@H](c2ccc(-c3ccc(F)cc3)c(OC)c2)[C@@H]2C(=O)N(C)C(=O)[C@@H]21	Pf growth 48h 7.38µM, Pf growth 96h 1.85µM (no result: CHX counter, Shiga toxin inh, NS1 inh)
O=C(OCc1cnc(Cl)s1)c1ccccc1Cl	CHX counter 16
COc1ccc(-c2csc(N3CCOCC3)n2)cc1OC	CHX counter 51, Shiga toxin inh 75
O=C(Nc1ccccc1C(=O)NC1CCCCC1)c1ccccc1	Pf growth 48h inconclusive, Pf growth 96h 6.6µM
CC1=Nc2ccc3ccccc3c2C1(C)C	none (no result: NS1 inh)
COc1ccc(OCC(=O)NNC(=O)C(=O)Nc2ccc(C)cc2)cc1	CHX counter 24, NS1 inh inconclusive
Cc1ccn2c(CN3CCOCC3)c(-c3ccccc3)nc2c1	CHX counter 28, Shiga toxin inh 48
O=C(NCCc1ccccc1)c1noc2c1CCc1ccccc1-2	CHX counter 18.7, Shiga toxin inh 39.0
Cc1ccc(NC(=O)c2cc(S(=O)(=O)N3CCOCC3)c(Br)s2)cc1	Pf growth 96h inconclusive
CCOc1ccc2nc(SCC#N)c(C#N)cc2c1	CHX counter 22
O=C(COC(=O)CN1C(=O)C2CCCCC2C1=O)Nc1c(Cl)cccc1Cl (configuration not stated)	none (no result: CHX counter, Shiga toxin inh, NS1 inh)
CCOc1ccc(Nc2nc3cc(S(=O)(=O)N(CC)CC)ccc3o2)cc1	Pf growth 48h 10µM (no result: Pf growth 96h)
O=C(/C=C/c1ccccc1)NC(NC(=S)Nc1cc(Cl)ccc1Cl)C(Cl)(Cl)Cl (configuration not stated)	Pf growth 48h inconclusive, Pf growth 96h 10.4µM
CCCCCCC(=O)N(O)C1CC(=O)N(Cc2ccccc2)C1=O (configuration not stated)	Pf growth 48h 5.9µM (no result: Pf growth 96h)
CCc1cc2ccc(C)c(C)c2nc1SCC(=O)NNC(=O)c1ccco1	none
CCOC(=O)CSc1nc(-c2cccs2)nc2c1c(=O)n(C)c(=O)n2C	none
O=C(O)c1ccc(/C=N/N2CCN(c3ccccc3)CC2)cc1	CHX counter 34, Shiga toxin inh 88
CS(=O)(=O)Nc1ccc(-c2ccc(/C=C3\SC(N)=NC3=O)o2)cc1	Pf growth 96h 3.3µM
NS(=O)(=O)c1ccc(N/N=C/c2cn(-c3ccccc3)nc2-c2ccccc2)c([N+](=O)[O-])c1	Pf growth 48h 4.15µM, Pf growth 96h inconclusive
N#CCCS(=O)(=O)c1nnnn1-c1ccccc1	Pf growth 48h inconclusive, CHX counter 19
CC(C)c1ccc(/C=C/C(=O)NC(=S)Nc2ccc(CN3CCOCC3)cc2)cc1	Pf growth 48h inconclusive, Pf growth 96h 5.22µM, CHX counter 14.8
CCCCCc1ccc(-c2cn(CCCOCc3ccccc3)nn2)cc1	none
O=C(CNC(=O)c1ccco1)Nc1ccc(Cl)cc1	Pf growth 96h inconclusive, CHX counter 26.9, Shiga toxin inh 33.8
O=C(Nc1ccccc1F)c1ccncc1	none
COc1ccc(C(=O)/C=C/NCc2ccc(F)cc2)cc1OC	none
N#Cc1ccc(/C=C(\C(=O)C(=O)O)c2ccc3ccccc3n2)cc1	CHX counter 57, Shiga toxin inh 74
N#CCNC(=O)C1c2ccccc2Oc2ccccc21	none
COc1ccc(C2Nc3ccccc3C(=O)N2c2ccc(C)cc2)cc1Cn1nc(C)c([N+](=O)[O-])c1C (configuration not stated)	Pf growth 48h inconclusive, Pf growth 96h inconclusive, CHX counter 47
O=C(NCCc1csc(-c2cccnc2)n1)c1ccccc1	Pf growth 48h inconclusive, Pf growth 96h inconclusive
CN(CC(=O)Nc1ccc(OC(F)(F)F)cc1)S(=O)(=O)c1cnc[nH]1	Pf growth 96h inconclusive

Assay outcomes from PubChem.
